We go through ten compounds from PubChem BioAssay (NCATS).

Structures are written as SMILES. Records with an inconclusive call do not appear. Entries that show only a call come without a potency. Activity calls are given as the source filed them. The call rests on the fitted dose curve; in most records, active means well fitted cell-killing curve with a large enough effect; inconclusive means small, poorly fitted or top-dose-only effect; inactive means flat fitted curve, though single readings scatter.
Potency means the concentration at half of the fitted maximal effect.

A short description of the assay: Cellular viability qHTS for adrenocortical cancer (ACC) cell line NCI-H295R (AID 1963990). Further: nearly all actives have a fitted effect of over 60% in size. The conditions noted are these: CellTiter-Glo ATP luminescence, 48 h; series mostly up to 46.1 µM. A digest of the protocol: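 Readout: CellTiter-Glo luminescence, 20 min RT. Exposure: 48 h, 37C/5% CO2. Cells: NCI-H295R, ITS-DMEM serum-free. Range: up to 46 uM. Analysis: 4PL fit, IC50 plus efficacy.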
(In qHTS, concentration-response curves come from the screen itself.)
Take `O=C(Cc1cccc(OC(F)(F)F)c1)Nc1ccc(CCCCc2nnc(NC(=O)Cc3ccccn3)s2)nn1`: the Potency result is “inactive”.

With `NCc1c[nH]c(=S)n1[C@H]1CCc2c(F)cc(F)cc2C1`, the Potency entry was “inactive”.

For `CC1=C(C(=O)Nc2cc3cn[nH]c3cc2F)C(c2ccc(C(F)(F)F)cc2)CC(=O)N1` (stereo not given), the Potency entry is “inactive”.

As for `O=c1c(-c2ccc(O)cc2)coc2cc(O)cc(O)c12`, the Potency entry is “inactive”.

In the case of `CC(N[C@H]1CCCC[C@H]1NC(=O)c1ccc(Cl)cc1)c1cccc2ccccc12` (stereo not given in full), the Potency was 7.08 µM (active).

`CC(C)N(C[C@H]1O[C@@H](n2cnc3c(N)ncnc32)[C@H](O)[C@@H]1O)C1CC(CCc2nc3ccc(C(C)(C)C)cc3[nH]2)C1` (stereo not given in full): the Potency result was “inactive”.

Consider `NNCCc1ccccc1`, for which the Potency result was “inactive”.

Take `C[C@@H]1C[C@H]2[C@@H]3CCC4=CC(=O)C=C[C@]4(C)[C@@]3(F)[C@@H](O)C[C@]2(C)[C@@]1(O)C(=O)CO`: the Potency result is “inactive”.

Consider `CC(C)C[C@H](NC(=O)[C@@H](O)[C@H](N)Cc1ccccc1)C(=O)O`, for which the Potency result was “inactive”.

Turning to `O=c1cc(-c2ccc(O)cc2)oc2cc(O)cc(O)c12`, the Potency entry was “inactive”.
